Data on 24 compounds can be found in PubChem BioAssay (NCATS).

A number with no mark means an inactive call. Inconclusive results are not listed. Calls of active or inactive are those of the source. Calls come from the whole dose curve; as a rule, active = well fitted curve in the direction sought with a large enough effect; inconclusive = small, poorly fitted or top-dose-only effect, or another doubt; inactive = no such curve, though single readings can be large; an effect the other way counts as inactive or inconclusive.

Assay [1] has as its target Glutathione peroxidase 1 (Homo sapiens) (UniProt P07203). Put plainly: Primary qHTS Assay for Inhibitors of Recombinant Selenoprotein Glutathione Peroxidase 1 (GPX1) (AID 1845191). Note: nearly all actives have a fitted effect of over 65% in size. Put shortly: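 GR-coupled readout: NADPH consumption tracked by fluorescence, ex 340/em 450 nm, at t=0 and after 15 min at RT. Final mix 10 nM GPX1, 1 mM GSH, 0.5 mM CHP, 0.5 mM NADPH, 100 nM GR, 0.01% BSA, following 30 min enzyme–compound preincubation.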
Background: qHTS replaces the single test concentration by a dilution series.

The target of assay [2] is Phospholipid hydroperoxide glutathione peroxidase GPX4 (Homo sapiens) (UniProt P36969). Put plainly: Primary qHTS Assay for Inhibitors of Recombinant Selenoprotein Glutathione Peroxidase 4 (GPX4) (AID 1845192). For activity change, negative = inhibition: series mostly up to about 50 µM; % is set by controls: 0 for no effect and ±100 for the full control effect. Note: nearly all actives have a fitted effect of over 65% in size. In short, it runs like this:
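Steps: GPX4 plus compound, 30 min RT; add GR/GSH/NADPH master mix; start with cumene hydroperoxide; read 340/450 nm fluorescence at 0 and 15 min. Finals were 200 nM GPX4, 1 mM GSH, 0.5 mM CHP, 0.5 mM NADPH, 100 nM GR.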

Assay [3] addresses Luciferin 4-monooxygenase (Photinus pyralis) (UniProt P08659). Put plainly: Primary firefly luciferase (FLuc) qHTS assay for identification of artifact compounds. (AID 1845220).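 For activity change, negative = inhibition: series mostly up to about 54 µM; plate controls were DMSO vehicle for no effect and no enzyme for full effect.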 Note: nearly all actives have a fitted effect of over 60% in size. In short, it runs like this: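 D-luciferin and ATP (10 uM each, final) in Tris acetate buffer pH 7.6 were incubated with compounds for 15 min at room temperature. The reaction was started with 10 nM Photinus pyralis luciferase and luminescence read after 5 min. Percent inhibition was fitted to a 4-parameter Hill equation.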

Assay [4] can be described thus: Primary fluorescence-based thiol-reactive (MSTI) qHTS assay for identification of artifact compounds. (AID 1845221).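 For activity change, negative = thiol reactive: series mostly up to about 54 µM; thiol-reactive compounds lower the probe fluorescence signal.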 Note: nearly all actives have a fitted effect of over 65% in size. Note: potency is the fitted concentration of half-maximal effect. In short, it runs like this: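 MSTI probe at 4 uM final in 2% DMSO/PBS pH 7.4; compounds, 1 h at room temperature in dark. Fluorescence Ex/Em 525/598 nm, normalised to Acetyl-MSTI and MSTI, fitted to 4-parameter Hill.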

Sequence of Glutathione peroxidase 1 (Homo sapiens) (P07203 whole entry, looked up): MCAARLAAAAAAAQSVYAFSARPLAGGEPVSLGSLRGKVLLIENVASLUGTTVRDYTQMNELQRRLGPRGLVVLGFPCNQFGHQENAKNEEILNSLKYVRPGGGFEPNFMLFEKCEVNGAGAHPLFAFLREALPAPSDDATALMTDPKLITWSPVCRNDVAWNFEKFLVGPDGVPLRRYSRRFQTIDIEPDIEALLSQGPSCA
Sequence of Phospholipid hydroperoxide glutathione peroxidase GPX4 (Homo sapiens) (P36969 whole entry, looked up): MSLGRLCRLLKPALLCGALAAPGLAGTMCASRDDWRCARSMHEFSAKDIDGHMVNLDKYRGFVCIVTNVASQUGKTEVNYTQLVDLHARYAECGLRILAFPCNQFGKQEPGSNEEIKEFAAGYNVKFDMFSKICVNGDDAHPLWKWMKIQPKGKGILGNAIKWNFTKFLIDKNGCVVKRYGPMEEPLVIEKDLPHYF

`CCN(CCN(C)C)C(=O)CNCc1cc(C(N)=O)ccn1`: the Potency entry in assay [1], in assay [2], in assay [3] and in assay [4] was “inactive” each time.

Take `CC1(C)CC[C@]2(C(=O)O)CC[C@]3(C)C(=CCC4[C@@]5(C)CC[C@H](O[C@H]6O[C@H](C(=O)O)[C@@H](O)[C@H](O[C@@H]7O[C@H](CO)[C@H](O)[C@H](O)[C@H]7O)[C@H]6O)C(C)(C)C5CC[C@]43C)[C@@H]2C1` (stereo partly specified): the Potency entry in assay [1] and in assay [2] was “inactive” throughout. Moreover, the activity change, negative = inhibition in assay [3] was 1.03% [at 11.6 µM]. Also, the activity change, negative = thiol reactive in assay [4] was 239% [at 11.5 µM].

On to `CC1(C(=O)O)CCCC2(C)C3CCC4CC3(CCC12)CC4(O)CO` (stereo unspecified), for which the Potency result in assay [1], in assay [2], in assay [3] and in assay [4] was “inactive” throughout.

For `Cn1cc(Nc2cnccc2C(=O)O)c2cccnc21`, the Potency result in assay [1], in assay [2], in assay [3] and in assay [4] was “inactive” in each case.

As to `C[C@@H]1O[C@@H](O[C@H]2[C@H](O[C@H]3[C@H](O[C@H]4CC[C@@]5(C)C(CC[C@]6(C)C5CC=C5[C@@H]7CC(C)(C)C[C@@H](O)[C@]7(C)CC[C@]56C)[C@@]4(C)CO)O[C@H](C(=O)O)[C@@H](O)[C@@H]3O)O[C@H](CO)[C@H](O)[C@@H]2O)[C@H](O)[C@H](O)[C@H]1O` (stereo partly specified), the Potency result in assay [1] and in assay [2] was “inactive” each time. Further, the activity change, negative = inhibition in assay [3] was 0.671% [at 11.6 µM]. In addition, the activity change, negative = thiol reactive in assay [4] is 67.3% [at 11.5 µM].

Consider `CC1CC(O)/C=C/C(O)/C=C\C(=O)O1` (stereo unspecified), for which the Potency entry in assay [1], in assay [2], in assay [3] and in assay [4] was “inactive” throughout.

Take `CC(=O)OC1CC2C(C)(C)C(=O)C=CC2(C)C2CC(=O)C3=C(CCC3C3=CC(O)OC3=O)C12C` (stereo unspecified): the Potency result in assay [1], in assay [2], in assay [3] and in assay [4] was “inactive” each time.

`C=C(C)[C@@H]1CC[C@]2(CO)CC[C@]3(C)[C@H](CC[C@@H]4[C@@]5(C)CC[C@H](O)C(C)(C)[C@@H]5CC[C@]43C)[C@@H]12`: the Potency result in assay [1], in assay [2], in assay [3] and in assay [4] was “inactive” throughout.

Regarding `O=C(OCC1=CC(Cl)C(O)C(OC(=O)c2ccccc2)C1O)c1ccccc1` (stereo unspecified), the Potency entry in assay [1], in assay [2], in assay [3] and in assay [4] was “inactive” each time.

Consider `Cc1cc(Cn2cnc3c2CC(C(=O)O)N(C(=O)C(c2ccccc2)c2ccccc2)C3)ccc1N(C)C` (stereo unspecified), for which the Potency entry in assay [1], in assay [2], in assay [3] and in assay [4] was “inactive” throughout.

In the case of `O=C(OC(C(F)(F)F)C(F)(F)F)N1CCN(Cc2cccc(Oc3ccccc3)c2)CC1`, the Potency entry in assay [1], in assay [2], in assay [3] and in assay [4] was “inactive” each time.

Take `CC(C)C1C(OC(=O)/C=C/c2ccccc2)CC2(C)OC2CCC2(C)OC2C1O` (stereo unspecified): the Potency entry in assay [1], in assay [2], in assay [3] and in assay [4] was “inactive” throughout.

As to `COc1cc(Nc2nc3c(s2)CCCC3c2ccccc2)ccc1-n1cnc(C)c1` (stereo unspecified), the Potency entry in assay [1] and in assay [2] was “inactive” throughout. Further, the outcome in assay [3] is “inactive [at 11.6 µM]”. The activity change, negative = thiol reactive in assay [4] is -6.96% [at 11.5 µM].

Consider `N#Cc1cccc(-c2c[nH]c3ncnc(N4CCOCC4)c23)c1`, for which the Potency result in assay [1], in assay [2], in assay [3] and in assay [4] was “inactive” each time.

In the case of `COc1ccc(CC(=O)NCc2ccccc2-c2ccccc2C(=O)NCCc2cccnc2)cc1`, the Potency result in assay [1], in assay [2], in assay [3] and in assay [4] was “inactive” in each case.

With `CC(=O)OC12CC(C)C(OC(=O)c3ccccc3)C1/C=C(/C)C(OC(=O)c1ccccc1)CC(=O)C(C)(C)/C=C/C(C)C2=O` (stereo unspecified), the Potency result in assay [1], in assay [2], in assay [3] and in assay [4] was “inactive” throughout.

Take `CCC(C)/C=C(C)/C=C/C1=CC2=C(Cl)C(=O)C(C)(OC(C)=O)C(=O)C2=CN1C(CCC(=O)O)C(=O)O` (stereo unspecified): the Potency entry in assay [1], in assay [2] and in assay [3] was “inactive” in each case. Further, the Potency in assay [4] is 0.367 µM (active).

Regarding `C[C@@H]1C[C@@H](O)[C@@]23CO[C@]2(CO)C[C@@H](O)CC3[C@@]12CC(c1ccoc1)OC2=O` (stereo partly specified), the Potency result in assay [1], in assay [2] and in assay [3] was “inactive” in each case. Further, the Potency in assay [4] is 6.56 µM (active).

Turning to `COc1cc(/C=C/C(=O)O[C@H]2[C@H](O)[C@@H](CO)O[C@@]2(CO)O[C@H]2O[C@H](CO)[C@@H](O)[C@H](O)[C@H]2O)cc(OC)c1O`, the Potency result in assay [1], in assay [2], in assay [3] and in assay [4] was “inactive” in each case.

For the compound `CCCNCCOc1ccc(NC(=O)c2c[nH]c3c2C(=O)CCC3)cc1F`, the Potency result in assay [1], in assay [2], in assay [3] and in assay [4] was “inactive” throughout.

As to `C=CCC1=C[C@]2(OC)[C@H](C)[C@@H](c3ccc(OC)c(OC)c3)O[C@]2(OC)CC1=O`, the Potency entry in assay [1], in assay [2], in assay [3] and in assay [4] was “inactive” each time.

`CC(=O)O[C@H]1C[C@@H](O)C(C)(C)C2C[C@@H](OC(C)=O)[C@@]3(C)C4=CCC(C(CO)CC(O)C5OC5(C)C)[C@]4(C)CCC3[C@]21C` (stereo partly specified): the Potency result in assay [1], in assay [2], in assay [3] and in assay [4] was “inactive” throughout.

Take `Cc1ccccc1-c1cc(N2CCN(C)CC2)ncc1N(C)C(=O)C(C)(C)c1cc(C(F)(F)F)cc(C(F)(F)F)c1`: the Potency entry in assay [1], in assay [2], in assay [3] and in assay [4] was “inactive” each time.

For the compound `COc1cc2c(cc1O)C(c1ccc(O)cc1)C(C)C(C)C2` (stereo unspecified), the Potency result in assay [1], in assay [2], in assay [3] and in assay [4] was “inactive” throughout.
